Measured values as given in PubChem BioAssay AID1159580 (chemical genetic matrix, 2015).
Out of some 5,500 compounds screened, about 2,000 (36%) were called active. Roughly 18% stayed inconclusive and do not appear here. No stated cut-off is given here; in the data, active means normalized growth mostly below about 0.91 (no sharp cut-off); inconclusive means no clear call, values can overlap the other calls; inactive means mostly above about 0.92. The list shows a part of the results.

Experiment: chemical genetic growth profiling, strain panel (AID 1159580);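 further: tested at 20 µM; growth read once vehicle control cultures reached saturation at 30 °C; 1 = growth at the plate median or of vehicle wells; lower values mean less growth of the strain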
Conditions: growth OD

Measured: normalized growth

O=c1cc(-c2ccc(O)cc2)oc2cc(O[C@@H]3O[C@H](CO)[C@@H](O)[C@H](O)[C@H]3O[C@@H]3OC[C@](O)(CO)[C@H]3O)cc(O)c12
inactive: S. cerevisiae deletion strains, locus YJR075W, strain HOC1, hits give low values 1.04 | S. cerevisiae deletion strains, locus YKL009W, strain mrt4, hits give low values 0.986 | S. cerevisiae deletion strains, locus YKL068W, hits give low values 0.991 | S. cerevisiae deletion strains, locus YKL085W, strain MDH1 (second series), hits give low values 0.999 | S. cerevisiae deletion strains, locus YKL085W, strain MDH1, hits give low values 0.999 | S. cerevisiae deletion strains, locus YKL160W, strain elf1, hits give low values 1.01 | S. cerevisiae deletion strains, locus YKL190W, strain CNB1, hits give low values 0.994 | S. cerevisiae deletion strains, locus YKR001C, strain vps1, hits give low values 0.987 | S. cerevisiae deletion strains, locus YKR026C, strain gcn3, hits give low values 0.991 | S. cerevisiae deletion strains, locus YKR091W, strain srl3, hits give low values 1.01 | S. cerevisiae deletion strains, locus YLL001W, strain dnm1, hits give low values 0.993 | S. cerevisiae deletion strains, locus YLL026W, hits give low values 0.995 | S. cerevisiae deletion strains, locus YLL041C, strain sdh2, hits give low values 1 | S. cerevisiae deletion strains, locus YLR027C, strain aat2, hits give low values 1.01 | S. cerevisiae deletion strains, locus YLR039C, strain RIC1, hits give low values 1.11 | S. cerevisiae deletion strains, locus YLR058C, strain SHM2, hits give low values 1.02 | S. cerevisiae deletion strains, locus YLR102C, strain apc9, hits give low values 0.989 | S. cerevisiae deletion strains, locus YLR113W, strain HOG1, hits give low values 1.03 | S. cerevisiae deletion strains, locus YLR221C, strain rsa3, hits give low values 1.01 | S. cerevisiae deletion strains, locus YLR258W, strain gsy2, hits give low values 0.997 | S. cerevisiae deletion strains, locus YLR262C, strain YPT6 (second series), hits give low values 0.999 | S. cerevisiae deletion strains, locus YLR262C, strain YPT6, hits give low values 1.16 | S. cerevisiae deletion strains, locus YLR268W, strain sec22, hits give low values 0.983 | S. cerevisiae deletion strains, locus YLR320W, strain mms22, hits give low values 1.02 | S. cerevisiae deletion strains, locus YLR330W, strain CHS5, hits give low values 1.04 | S. cerevisiae deletion strains, locus YLR342W, strain FKS1 (second series), hits give low values 0.994 | S. cerevisiae deletion strains, locus YLR342W, strain FKS1, hits give low values 1.01 | S. cerevisiae deletion strains, locus YLR357W, strain rsc2, hits give low values 0.979 | S. cerevisiae deletion strains, locus YLR370C, strain arc18, hits give low values 1 | S. cerevisiae deletion strains, locus YLR371W, strain rom2, hits give low values 0.985 | S. cerevisiae deletion strains, locus YLR384C, strain iki3, hits give low values 0.999 | S. cerevisiae deletion strains, locus YLR418C, strain cdc73, hits give low values 1.06 | S. cerevisiae deletion strains, locus YML016C, strain PPZ1, hits give low values 1.01 | S. cerevisiae deletion strains, locus YML032C, strain rad52, hits give low values 1 | S. cerevisiae deletion strains, locus YML120C, strain ndi1, hits give low values 1.02 | S. cerevisiae deletion strains, locus YML124C, strain tub3, hits give low values 0.991 | S. cerevisiae deletion strains, locus YMR058W, strain fet3, hits give low values 1.01 | S. cerevisiae deletion strains, locus YMR078C, strain ctf18, hits give low values 0.963 | S. cerevisiae deletion strains, locus YMR125W, strain sto1, hits give low values 0.992 | S. cerevisiae deletion strains, locus YMR129W, hits give low values 1.01 | S. cerevisiae deletion strains, locus YMR205C, strain PFK2, hits give low values 1.01 | S. cerevisiae deletion strains, locus YMR223W, strain ubp8, hits give low values 1.02 | S. cerevisiae deletion strains, locus YMR231W, strain pep5, hits give low values 0.997 | S. cerevisiae deletion strains, locus YMR263W, strain SAP30, hits give low values 1.02 | S. cerevisiae deletion strains, locus YMR307W, strain GAS1, hits give low values 1.04 | S. cerevisiae deletion strains, locus YNL067W, strain RPL9B, hits give low values 1.02 | S. cerevisiae deletion strains, locus YNL071W, strain lat1, hits give low values 1.02 | S. cerevisiae deletion strains, locus YNL153C, strain GIM3, hits give low values 1 | S. cerevisiae deletion strains, locus YNL183C, strain NPR1, hits give low values 0.979 | S. cerevisiae deletion strains, locus YNL209W, strain ssb2, hits give low values 1.01 | S. cerevisiae deletion strains, locus YNL233W, strain BNI4, hits give low values 1.02 | S. cerevisiae deletion strains, locus YNL248C, strain rpa49, hits give low values 1 | S. cerevisiae deletion strains, locus YNL250W, strain rad50, hits give low values 1 | S. cerevisiae deletion strains, locus YNL271C, strain bni1, hits give low values 1.01 | S. cerevisiae deletion strains, locus YNL298W, strain CLA4, hits give low values 0.994 | S. cerevisiae deletion strains, locus YNL307C, strain MCK1, hits give low values 0.977 | S. cerevisiae deletion strains, locus YNL322C, strain KRE1 (second series), hits give low values 0.994 | S. cerevisiae deletion strains, locus YNL322C, strain KRE1, hits give low values 1.01 | S. cerevisiae deletion strains, locus YNR049C, strain mso1, hits give low values 0.998 | S. cerevisiae deletion strains, locus YNR052C, strain pop2, hits give low values 1 | S. cerevisiae deletion strains, locus YOL012C, strain htz1 0.956 | S. cerevisiae deletion strains, locus YOL147C, strain pex11, hits give low values 0.996 | S. cerevisiae deletion strains, locus YOR001W, strain rrp6, hits give low values 1.01 | S. cerevisiae deletion strains, locus YOR061W, strain CKA2, hits give low values 1.02 | S. cerevisiae deletion strains, locus YOR069W, strain VPS5, hits give low values 1 | S. cerevisiae deletion strains, locus YOR070C, strain gyp1, hits give low values 1 | S. cerevisiae deletion strains, locus YOR080W, strain dia2, hits give low values 1 | S. cerevisiae deletion strains, locus YOR083W, strain WHI5, hits give low values 1.02 | S. cerevisiae deletion strains, locus YOR106W, strain vam3, hits give low values 1.02 | S. cerevisiae deletion strains, locus YOR136W, strain idh2, hits give low values 0.974 | S. cerevisiae deletion strains, locus YOR144C, strain elg1, hits give low values 0.989 | S. cerevisiae deletion strains, locus YOR184W, strain ser1, hits give low values 1.04 | S. cerevisiae deletion strains, locus YOR231W, strain MKK1, hits give low values 1.07 | S. cerevisiae deletion strains, locus YOR265W, strain rbl2, hits give low values 1.01 | S. cerevisiae deletion strains, locus YOR270C, strain vph1, hits give low values 1.02 | S. cerevisiae deletion strains, locus YOR290C, strain snf2, hits give low values 0.998 | S. cerevisiae deletion strains, locus YOR316C, strain cot1, hits give low values 0.992 | S. cerevisiae deletion strains, locus YPL051W, strain arl3, hits give low values 1 | S. cerevisiae deletion strains, locus YPL055C, strain LGE1, hits give low values 1.04 | S. cerevisiae deletion strains, locus YPL078C, strain atp4, hits give low values 0.999 | S. cerevisiae deletion strains, locus YPL106C, strain sse1, hits give low values 0.997 | S. cerevisiae deletion strains, locus YPL240C, strain hsp82, hits give low values 1 | S. cerevisiae deletion strains, locus YPL241C, strain CIN2, hits give low values 1.01 | S. cerevisiae deletion strains, locus YPL256C, strain CLN2, hits give low values 0.995 | S. cerevisiae deletion strains, locus YPR119W, strain clb2, hits give low values 0.984 | S. cerevisiae deletion strains, locus YPR141C, strain kar3, hits give low values 0.999 | S. cerevisiae deletion strains, locus YPR163C, strain tif3, hits give low values 0.979 | S. cerevisiae deletion strains, locus YPR167C, strain met16, hits give low values 0.981 | S. cerevisiae deletion strains, strain wtn01, hits give low values 0.99 | S. cerevisiae strains, strain wild type, hits give low values 1.01
